Source: PubChem BioAssay (Tox21)
Results filed as inconclusive are left out. Calls of active or inactive are those of the source. Unless noted, calls follow the shape of the dose curve; as a rule, active = well fitted curve in the direction sought with a large enough effect in the repeat runs; inconclusive = weak or mixed curves; inactive = no such curve, though single readings can be large; an effect the other way counts as inactive or inconclusive.

Legend:
[1] = qHTS assay to identify small molecule agonists of the hypoxia (HIF-1) signaling pathway - cell viability counter screen (AID 1224844; calls by dose curve; also: nearly all actives have a fitted effect of over 50% in size)
Outline: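 Tox21 10K compounds were added to HRE-bla ME-180 cells (0.5% dialyzed FBS) and incubated 17 hrs at 37C; ATP-based CellTiter-Glo luminescence then reported cell viability in the same wells.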

[2] = qHTS assay to identify small molecule agonists of H2AX (AID 1224845; active = well fitted activation curve with a large enough effect in the signal ratio in the repeat runs, not every such curve was filed as active; the % refers to the signal ratio)
Outline: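 Wild-type CHO-K1 cells, plated overnight, exposed 3hr at 37C to 15 concentrations (0.76% DMSO final). Lysed, then HTRF anti-pH2AX (S139) cryptate and anti-H2AX-d2 antibodies, 24 hr room temperature; 665/620 nm emission read.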

[3] = qHTS assay to identify small molecule agonists of the hypoxia (HIF-1) signaling pathway (AID 1224846; active = well fitted activation curve with a large enough effect in the signal ratio in the repeat runs, not every such curve was filed as active; the % refers to the signal ratio)
Outline: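 Steps: seed ME-180 HRE-bla cells (2,000/well, 0.5% dialyzed FBS); incubate 5 hrs at 37C; pin-transfer compounds or DMSO; incubate 17 hrs; add LiveBLAzer B/G substrate CCF4-AM; measure reporter activation by FRET.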

[4] = qHTS assay to identify small molecule agonists of H2AX - cell viability counter screen (AID 1224847; calls by dose curve; also: top concentration of the series differs between compounds; nearly all actives have a fitted effect of over 30% in size)
Outline: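 Cells plated first: CHO-K1, 1000 per well in 10% FBS medium, incubated overnight at 37C. Then 15-point compound titration added (final DMSO 0.76%) for 3 hr. Finally CellTiter-Glo added and luminescence read.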

[5] = qHTS RealTime-Glo MT Cell Viability Assay in HepG2 cells - 24 hour (AID 1224867); also: nearly all actives have a fitted effect of over 50% in size
Outline: (§1)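 Cells + NanoLuc/prosubstrate dispensed (600 cells/well) → 5 h at 37 C/5% CO2 → compounds in DMSO transferred → 40 h incubation at 37 C, luminescence read at 0, 8, 16, 24, 32, 40 h.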

[6] = qHTS RealTime-Glo MT Cell Viability Assay in HEK293 cells - 32 hour (AID 1224868); also: top concentration of the series differs between compounds; nearly all actives have a fitted effect of over 50% in size
Outline: (§2)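 Tox21 10K qHTS, HEK293, 600 cells/well, RealTime-Glo reagent co-dispensed with cells; 5 h preincubation, compound by pintool, 37 C, luminescence at 0–40 h.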

[7] = A CellTox Green Cytotoxicity Assay to monitor cytotoxicity in HEK293 cells - 0 hour (AID 1224869); also: nearly all actives have a fitted effect of over 50% in size
Outline: (§3)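 Cytotoxicity was tracked continuously in HEK293 cells by a DNA-binding dye excluded from viable cells. Compounds were transferred in DMSO 5 h after seeding; fluorescence was recorded at intervals up to 40 h.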

[8] = qHTS RealTime-Glo MT Cell Viability Assay in HepG2 cells - 40 hour (AID 1224870); also: nearly all actives have a fitted effect of over 50% in size
Outline: (§4)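 HepG2 cells (600/well) mixed with RealTime-Glo MT reagent, settled 5 h at 37 C/5% CO2 before compound addition. Nonlytic NanoLuc luminescence from viable-cell prosubstrate reduction read repeatedly during 40 h treatment at 37 C.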

[9] = A CellTox Green Cytotoxicity Assay to monitor cytotoxicity in HEK293 cells - 40 hour (AID 1224871); also: nearly all actives have a fitted effect of over 45% in size
Outline: as §3

[10] = qHTS RealTime-Glo MT Cell Viability Assay in HEK293 cells - 16 hour (AID 1224872)
Outline: as §2

[11] = qHTS RealTime-Glo MT Cell Viability Assay in HepG2 cells - 8 hour (AID 1224873); also: nearly all actives have a fitted effect of over 55% in size
Outline: as §4

[12] = A CellTox Green Cytotoxicity Assay to monitor cytotoxicity in HEK293 cells - 24 hour (AID 1224875); also: series mostly up to about 77 µM; nearly all actives have a fitted effect of over 45% in size
Outline: as §3

[13] = qHTS RealTime-Glo MT Cell Viability Assay in HepG2 cells - 32 hour (AID 1224877); also: nearly all actives have a fitted effect of over 55% in size
Outline: as §1

[14] = A CellTox Green Cytotoxicity Assay to monitor cytotoxicity in HepG2 cells - 24 hour (AID 1224878); also: nearly all actives have a fitted effect of over 45% in size
Outline: (§5)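 Real-time, homogeneous cytotoxicity readout: dead-cell DNA staining by CellTox Green in HepG2 monolayers, fluorescence measured at timed intervals up to 40 h of continuous compound exposure.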

[15] = A CellTox Green Cytotoxicity Assay to monitor cytotoxicity in HepG2 cells - 40 hour (AID 1224879); also: nearly all actives have a fitted effect of over 40% in size
Outline: as §5

[16] = qHTS RealTime-Glo MT Cell Viability Assay in HEK293 cells - 0 hour (AID 1224880); also: top concentration of the series differs between compounds; nearly all actives have a fitted effect of over 45% in size
Outline: (§6)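 Nonlytic bioluminescent viability monitoring. HEK293 at 600 cells/well with reagent; 5 h settle; compound transfer by pintool; plates held at 37 C and read at set time points.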

[17] = qHTS RealTime-Glo MT Cell Viability Assay in HEK293 cells - 40 hour (AID 1224874); settings: RealTime-Glo luminescence; max response: active compounds read low; also: nearly all actives have a fitted effect of over 50% in size
Outline: as §6

[18] = A CellTox Green Cytotoxicity Assay to monitor cytotoxicity in HepG2 cells - 16 hour (AID 1224876); also: nearly all actives have a fitted effect of over 45% in size
Outline: as §5
% is scaled to controls: 0 for no effect and ±100 for the full control effect.

COc1ccc(OC)c(CC(C)N)c1 (centres undefined)
inactive: Potency [1] | Potency [2] | outcome [3] | Potency [4] | Potency [5] | Potency [6] | Potency [7] | Potency [8] | Potency [9] | Potency [10] | Potency [11] | Potency [12] | Potency [13] | Potency [14] | Potency [15] | Potency [16]

CC(C)(C)OO
inactive: Potency [1] | Potency [2] | outcome [3] | Potency [4] | Potency [5] | Potency [6] | Potency [8] | Potency [9] | Potency [10] | Potency [11] | max response [17] 12.3% | Potency [12] | Potency [18] | Potency [13] | Potency [14] | Potency [15] | Potency [16]

N#C/C=C/c1ccccc1
inactive: Potency [1] | Potency [2] | outcome [3] | Potency [4] | Potency [5] | Potency [6] | Potency [7] | Potency [8] | Potency [9] | Potency [10] | Potency [11] | max response [17] -0.121% | Potency [12] | Potency [18] | Potency [13] | Potency [14] | Potency [15] | Potency [16]

CCCCCCCCCCCCCN1CC(C)OC(C)C1 (centres undefined)
inactive: Potency [1] | Potency [2] | outcome [3] | Potency [4] | Potency [5] | Potency [6] | Potency [7] | Potency [8] | Potency [9] | Potency [10] | Potency [11] | Potency [12] | Potency [13] | Potency [14] | Potency [15] | Potency [16]

CC(C)OS(C)(=O)=O
inactive: Potency [1] | Potency [2] | outcome [3] | Potency [4] | Potency [5] | Potency [6] | Potency [7] | Potency [8] | Potency [10] | Potency [11] | max response [17] 0.77% | Potency [12] | Potency [18] | Potency [13] | Potency [14] | Potency [15] | Potency [16]

O=C(Cl)c1ccc(Cl)cc1
inactive: Potency [1] | Potency [2] | outcome [3] | Potency [4] | Potency [5] | Potency [7] | Potency [9] | Potency [11] | Potency [12] | Potency [18] | Potency [13] | Potency [14] | Potency [15] | Potency [16]

FC(Cl)(Cl)Cl
inactive: Potency [1] | Potency [2] | outcome [3] | Potency [4] | Potency [5] | Potency [6] | Potency [7] | Potency [8] | Potency [9] | Potency [10] | Potency [11] | max response [17] -2.7% | Potency [12] | Potency [18] | Potency [13] | Potency [14] | Potency [15] | Potency [16]

N#CCCO
inactive: Potency [1] | Potency [2] | outcome [3] | Potency [4] | Potency [5] | Potency [6] | Potency [7] | Potency [8] | Potency [9] | Potency [10] | Potency [11] | max response [17] 5.8% | Potency [12] | Potency [13] | Potency [14] | Potency [15] | Potency [16]

CN(CCCC(O)c1cccnc1)N=O (centres undefined)
inactive: Potency [1] | Potency [2] | outcome [3] | Potency [4] | Potency [5] | Potency [6] | Potency [7] | Potency [8] | Potency [9] | Potency [10] | Potency [11] | max response [17] -1.33% | Potency [12] | Potency [18] | Potency [13] | Potency [14] | Potency [15] | Potency [16]

C[C@@H](Oc1ccc(Cl)cc1Cl)C(=O)O
inactive: Potency [1] | Potency [2] | outcome [3] | Potency [4] | Potency [5] | Potency [6] | Potency [7] | Potency [8] | Potency [10] | Potency [11] | max response [17] 0.534% | Potency [12] | Potency [18] | Potency [13] | Potency [14] | Potency [15] | Potency [16]

O=C(NC(=O)c1c(F)cccc1F)Nc1cc(Cl)c(OC(F)(F)C(F)F)c(Cl)c1
inactive: Potency [1] | Potency [2] | outcome [3] | Potency [4] | Potency [5] | Potency [6] | Potency [7] | Potency [8] | Potency [9] | Potency [10] | Potency [12] | Potency [18] | Potency [13] | Potency [14] | Potency [15] | Potency [16]
